Experimental data: PubChem BioAssay
Values without a mark were called inactive. The source made the active and inactive calls. Cut-off read from the data, not from the text of the source: active = inhibition above about 44%; inactive = the rest.

Target: Steroidogenic factor 1 (Homo sapiens) (UniProt Q13285)
Assay: inverse agonism at SF1 nuclear receptor – cell-based, luminescence, high throughput, counter-screen for LRH-1 inverse agonist project (AID 651614);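 note: cells cotransfected with StAR promoter reporter and SF1 expression vector; 0% = vehicle on cells with receptor and 100% = vehicle on cells lacking receptor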
Settings: cell-based SF1 luciferase reporter, at 3.6 µM, stronger effect = higher value

Sequence of Steroidogenic factor 1 (Homo sapiens) (Q13285 whole entry, looked up): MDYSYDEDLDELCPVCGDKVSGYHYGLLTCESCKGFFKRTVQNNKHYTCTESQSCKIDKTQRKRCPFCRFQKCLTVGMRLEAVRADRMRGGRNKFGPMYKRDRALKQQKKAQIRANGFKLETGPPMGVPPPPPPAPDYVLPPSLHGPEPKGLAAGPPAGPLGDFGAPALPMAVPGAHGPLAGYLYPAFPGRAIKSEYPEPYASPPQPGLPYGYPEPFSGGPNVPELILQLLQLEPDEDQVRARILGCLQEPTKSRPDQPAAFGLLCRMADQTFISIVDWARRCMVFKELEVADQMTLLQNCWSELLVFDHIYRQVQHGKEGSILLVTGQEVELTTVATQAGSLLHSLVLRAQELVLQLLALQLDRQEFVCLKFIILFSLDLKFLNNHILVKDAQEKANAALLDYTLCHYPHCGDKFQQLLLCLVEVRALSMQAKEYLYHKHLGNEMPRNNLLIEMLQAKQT

**Q.** `Cc1ccc(CNC(=O)CN2C(=O)NC3(CCCC3)C2=O)cc1` was tested. Which inhibition did it give?
**A.** 43.7% (active)

**Q.** For `CN(C)c1ccc(NC(=O)CN2CCC(NC(=O)C3CCCCC3)CC2)cc1`, which inhibition is on record?
**A.** 54.1% (active)

**Q.** How did the inhibition turn out when `Cc1ccc[n+](CC(=O)Nc2ccc([N+](=O)[O-])cc2)c1` was run?
**A.** 57% (active)

**Q.** Which inhibition does the source give for `Cc1cc(/C=N/n2cnnc2)c(C)n1-c1ccc(OCc2ccc(Cl)cc2)cc1` here?
**A.** 48.3% (active)

**Q.** How did the inhibition turn out when `COc1ccc(OC)c(NC(=O)c2ccccc2NC(=O)c2ccco2)c1` was run?
**A.** 47.3% (active)

**Q.** `COc1cc(-c2cc(C(=O)NCc3ccc(S(N)(=O)=O)cc3)c3ccccc3n2)cc(OC)c1OC` was tested. Which inhibition did it give?
**A.** 23.5%

**Q.** `O=C(COc1ccc(F)c(Cl)c1)Nc1ccc(N2CCOCC2)cc1` was tested. Which inhibition did it give?
**A.** 39%

**Q.** `Nn1c(SCC(=O)Nc2c(F)cc(F)cc2Br)nnc1C1CCCCC1` was tested. Which inhibition did it give?
**A.** 27.5%

**Q.** How did the inhibition turn out when `COc1ccc(NS(=O)(=O)c2ccc(-c3coc(C)n3)cc2)cc1OC` was run?
**A.** 64.7% (active)

**Q.** For `COC(=O)c1ccc(NC(=O)CSc2nn3c(=O)c(C)nnc3s2)cc1`, which inhibition is on record?
**A.** 56.4% (active)

**Q.** Which inhibition does the source give for `CCc1ccc2oc(C(=O)NCc3ccncc3)c(C)c2c1` here?
**A.** 61% (active)

**Q.** For `O=C(COC(=O)c1ccc(S(=O)(=O)N2CCCC2)cc1)Nc1ccc(N2CCOCC2)cc1`, which inhibition is on record?
**A.** 57.4% (active)

**Q.** With `Cc1ccc(S(=O)(=O)NCc2ccncc2)cc1` as the molecule, how does the inhibition read?
**A.** 43% (active)

**Q.** For `CCOc1ccc(NC(=O)CSc2nccn(-c3ccc4c(c3)OCCO4)c2=O)cc1`, which inhibition is on record?
**A.** 60.7% (active)

**Q.** `O=C(CCl)Nc1cccn2ncnc12` was tested. Which inhibition did it give?
**A.** 54.6% (active)

**Q.** With `CCC(=O)N1CCN(c2ccc(Cl)cc2NC(=O)c2ccc([N+](=O)[O-])o2)CC1` as the molecule, how does the inhibition read?
**A.** 61.9% (active)

**Q.** `COc1ccc(-c2cc3ccccc3oc2=O)cc1NC(=O)c1ccc([N+](=O)[O-])o1` was tested. Which inhibition did it give?
**A.** 22.5%

**Q.** With `CCCn1c2c(c(=N)c3c1CCC3)CCCC2` as the molecule, how does the inhibition read?
**A.** 55% (active)

**Q.** `O=C(NCCCc1ccccc1)c1cc([N+](=O)[O-])ccc1Cl` was tested. Which inhibition did it give?
**A.** 67.5% (active)

**Q.** Which inhibition does the source give for `CN(CC(=O)Nc1ccc(N2CCOCC2)cc1)CC(=O)Nc1ccc(N2CCOCC2)cc1` here?
**A.** 54.2% (active)

**Q.** `CC(=O)c1ccc(NC(=O)C(C)O/N=C(\N)c2ccccc2)cc1` (stereo not given) was tested. Which inhibition did it give?
**A.** 41.8%

**Q.** With `CC(=O)c1ccsc1-c1c(C)cc2oc(=O)cc(-c3ccccc3)c2c1C` as the molecule, how does the inhibition read?
**A.** 54.4% (active)

**Q.** With `COc1cc(NC(=O)c2ccc([N+](=O)[O-])o2)ccc1NC(=O)c1cccs1` as the molecule, how does the inhibition read?
**A.** 61.9% (active)

**Q.** How did the inhibition turn out when `CCCCCOc1ccc(Br)cc1CSC(=N)N` was run?
**A.** 66.2% (active)

**Q.** `CC(C)Oc1cccc(-c2cc(C(=O)NN3CCOCC3)c3ccccc3n2)c1` was tested. Which inhibition did it give?
**A.** 40.4%

**Q.** Which inhibition does the source give for `O=C(N/N=C/c1ccc([N+](=O)[O-])s1)c1ccccc1Br` here?
**A.** 65.3% (active)

**Q.** `COc1ccc(-c2c(C)nn3c(NC4CCCC4)cc(C)nc23)cc1OC` was tested. Which inhibition did it give?
**A.** 54.8% (active)

**Q.** With `C=CCOc1ccccc1CN(C(=O)CCl)c1ccc2c(c1)OCO2` as the molecule, how does the inhibition read?
**A.** 53.5% (active)

**Q.** With `CCOc1ccc(CCNC(=O)COC(=O)/C=C/c2ccc(OC(F)F)c(OC)c2)cc1OCC` as the molecule, how does the inhibition read?
**A.** 47.1% (active)

**Q.** For `CCCOc1ccc2oc(=O)c3c(c2c1)CCCN3C(=O)CN1CCN(c2ncccn2)CC1`, which inhibition is on record?
**A.** 55.7% (active)

**Q.** How did the inhibition turn out when `CCN1C(=O)c2cccc3c(NC(=O)c4ccc(S(=O)(=O)N5CCOCC5)cc4)ccc1c23` was run?
**A.** 62.7% (active)

**Q.** How did the inhibition turn out when `Cc1ccc(NC(=O)CSc2nnc(CCCCCNC(=O)OC(C)(C)C)o2)c(C)c1` was run?
**A.** 42.7%

**Q.** `COc1ccc2c(c1)C1C=CCC1C(c1cc3c(cc1Br)OCO3)N2` (stereo not given) was tested. Which inhibition did it give?
**A.** 30.1%

**Q.** How did the inhibition turn out when `Cc1cc2oc(=O)cc(-c3ccccc3)c2c(C)c1-c1ccc(CO)cc1` was run?
**A.** 63.6% (active)

**Q.** `CCN(CC)CC(=O)Nc1ccc(-c2nc3cc(NC(=O)CN(CC)CC)ccc3o2)cc1` was tested. Which inhibition did it give?
**A.** 39.6%

**Q.** `O=C1C(=C(I)I)c2ccccc2-c2ccccc21` was tested. Which inhibition did it give?
**A.** -21.6%

**Q.** With `O=C(Nc1ccc(N2CCOCC2)c(Cl)c1)c1ccc([N+](=O)[O-])o1` as the molecule, how does the inhibition read?
**A.** 35.9%

**Q.** For `COc1cc(CCNc2ccc3nnc(-c4ccccc4)n3n2)cc(OC)c1OC`, which inhibition is on record?
**A.** 28.6%

**Q.** How did the inhibition turn out when `CCCc1cc(=O)oc2cc(OCC(=O)NC3CC(C)(C)NC(C)(C)C3)ccc12` was run?
**A.** 45.7% (active)

**Q.** With `CC(=O)Oc1ccc2oc(=O)c3c(c2c1)CCCN3C(=O)CN1CCN(c2ncccn2)CC1` as the molecule, how does the inhibition read?
**A.** 66.4% (active)
